Assay outcomes from PubChem BioAssay.
Giardia killer = Small Molecules that selectively kill Giardia lamblia: qHTS; actives 0.15% (n = 340,000); Giardia lamblia trophozoite viability; activity change, % at 7.66 µM, hits read low; in the data active means activity change below about -80%; inconclusive means between about -30% and that limit;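 further: parasites exposed to compound for two days anaerobically before the ATP read; on the % scale 0 is the no-effect control and ±100 the full control effect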
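Killing of trophozoites was scored by loss of ATP luminescence after a 48 hrs anaerobic exposure to compounds at 37 deg C, using 100 cells per well.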
MCF10A rerep = A quantitative high throughput screen for small molecules that induce DNA re-replication in MCF 10a normal breast cells. MCF 10A DNA re-replication, Hoechst nuclear intensity, 48 h. Potency, µM (series often up to 46.1 µM), for the others: top-dose activity, positive = re-replication, hits mostly activators. actives 2.9% (n = 350,000). AID 624296, 2012; further: potency means the concentration at half of the fitted maximal effect; % of control where 0% means no effect; nearly all actives have a fitted effect of over 50% in size
uPA generation = qHTS for Inhibitors of Cell Surface uPA Generation; cell surface uPA generation assay, qHTS; Potency, µM (doses to about 38.3 µM), without a hit: top-dose activity change, negative = inhibition, most hits filed as inhibitors; actives 0.31% (n = 330,000); AID 540303, 2011; active means well fitted inhibition curve with a large enough effect; inconclusive means small, poorly fitted or top-dose-only effect; inactive means no such curve, though single readings can be large or run the other way; tested in mouse RAW 264.7 cells; further: potency means the concentration at half of the fitted maximal effect; on the % scale 0 is the no-effect control and ±100 the full control effect; nearly all actives have a fitted effect of over 55% in size
SW480 rereplic = A quantitative high throughput screen for small molecules that induce DNA re-replication in SW480 colon adenocarcinoma cells; SW480 DNA re-replication, Hoechst DNA content imaging, 48 h; Potency, µM (series often up to 46.1 µM), inactives show top-dose re-replication activation, usual class: activators; actives 1.8% (n = 340,000); AID 624297, 2012; further: potency means the concentration at half of the fitted maximal effect; % of control where 0% means no effect; nearly all actives have a fitted effect of over 55% in size
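First, 250 cells per well were seeded. Next, compound or vehicle (23 nL) was pinned in, plates sat 48 hr at 37 C. Finally Hoechst was added for 40 min before fluorescence scanning.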
Starred values were filed as active, the others as inactive; ? = inconclusive; nt = no result shown; [ ] = dose if it differs, or a comment. Only some compounds are listed: those with a hit (about 4.3% of all), similar ones and a draw of the others. Unless noted, the call rests on the fitted dose curve; in most records, active means well fitted activation curve with a large enough effect; inconclusive means small, poorly fitted or top-dose-only effect; inactive means no such curve, though single readings can be large or run the other way.

SMILES	Giardia killer	MCF10A rerep	uPA generation	SW480 rereplic
CCCCn1c(NC(C)=O)c(C#N)c2nc3ccccc3nc21	-4	?	0%	16%
CCN(CC)CCCNC(=O)CSc1c2c(nc3cc(Cl)ccc13)CCCC2	5	117%	-9%	?
CC(C)[C@H](NC(=O)OC(C)(C)C)c1nnc(S(=O)(=O)Cc2c(F)cccc2Cl)o1	4	9.2µM*	?	20%
O=C1c2cccc(OCc3ccc(F)cc3)c2CCN1Cc1ccc(F)cc1	-17	21µM*	-5%	8%
O=C(/C(=C/c1ccc(Cl)cc1)c1nc2ccccc2[nH]1)c1cccs1	-22	5.2µM*	?	?
COc1cc(C(=O)NC2CCN(C)CC2)ccc1Nc1ncc2c(n1)N(C1CCCCC1)CCC(=O)N2C	-16	0.65µM*	?	1.5µM*
COc1ccc(N(C(=O)C(C)C)S(=O)(=O)c2ccc3ccccc3c2)cc1	-1	-5%	1.8µM*	2%
CC(O)CCCCn1c(=O)c2c(ncn2C)n(C)c1=O (centres undefined)	nt	2%	nt	-3%
CC(C)(c1ccccc1)c1ccc(OCC(O)CN2CCCC2)cc1 (centres undefined)	2	?	-6%	16µM*
Cc1ccc(-c2csc3nc4c5ccccc5c(NCCCN(C)C)nn4c(=O)c23)cc1	-10	18µM*	-39%	?
COc1ccc2nc(-c3ccccc3)cc(C(=O)OCC(=O)N3CCCCC3)c2c1	-10	-4%	5%	21µM*
O=S(=O)(Nc1c(Br)cc(Br)c2cccnc12)C1CCCCC1	-8	nt	nt	nt
COc1cc2c(-c3ccc4[nH]ccc4c3)c(-c3ccc(C#N)cc3)oc(=O)c2cc1OC	-10	?	2.5µM*	2%
CN(Cc1ccccc1)C(=O)CCS(=O)(=O)c1ccc2c(c1)NC(=O)CS2	7	-1%	-1%	-21%
C/C=C1\COC(C(=O)NCCOCCO)(C(F)(F)F)C=C1C=C1CCCCC1 (centres undefined)	15	nt	nt	nt
Cn1c(/C=N/NC(=O)c2ccccc2)nc2ccccc21	-15	1%	-19%	0%
O=C(CSc1nc2ccc(Nc3nc(N4CCCC4)nc(N4CCCC4)n3)cc2s1)NCc1ccco1	1	5.8µM*	23%	-9%
CC(C)c1cc(NC(=O)CCl)on1	7	?	6.3µM*	?
COc1ccc2c(c1)c(CC(=O)NCc1cc([N+](=O)[O-])ccc1O)c(C)n2C(=O)c1ccc(Cl)cc1	-10	23µM*	-1%	-2%
Cc1ccc(-c2cc(=O)c3cc(F)ccc3[nH]2)cc1	-8	?	?	0%
CC1=NN(c2ccccc2)C(=O)/C1=C/C=C/c1ccccc1	-1	9.2µM*	2%	7.3µM*
CCCNC1=C(N(C(C)=O)c2cccc(F)c2)C(=O)c2ccccc2C1=O	-1	0.73µM*	-13%	5.8µM*
CCN(CC)c1ccc(N=Cc2ccc([N+](=O)[O-])o2)cc1	-10	23µM*	-6%	2.3µM*
Cc1ccc(OCc2cc(C(=O)N3CCC(c4ccccc4Cl)C3)no2)cc1C (centres undefined)	-15	17%	-4%	-9%
CC1=C([N+](=O)[O-])C(c2ccc(Cl)cc2)NC(=O)N1C (centres undefined)	21	?	-3%	?
SMILES	Giardia killer	MCF10A rerep	uPA generation	SW480 rereplic
O=C(/C=C/c1ccco1)NC(=S)Nc1ccc(O)c(-c2nc3ccccc3s2)c1	-3	8.2µM*	4%	?
COc1ccc(OC)c(-c2cc(C3CCN(c4cc(Cl)nc(N)n4)CC3)[nH]n2)c1	14	21µM*	-6%	?
N[C@H](COP(=O)(O)O)C(=O)O	nt	2%	nt	0%
CCC(C)(C)C1CCC(NC(=O)c2ccc(S(=O)(=O)N3CCOCC3)cc2)CC1 (centres undefined)	14	6.5µM*	?	-3%
COc1ccc(OC)c(-c2cc(C(=O)N/N=C/c3ccc(F)cc3)c3ccccc3n2)c1	7	?	-3%	-3%
COc1ccc2c(-c3ccccc3)cc(SCC(N)=O)nc2c1	-3	?	2%	?
CC[C@@H](C)[C@H](NC(=O)OC(C)(C)C)c1nnc(S(=O)(=O)Cc2cc(C)ccc2C)o1	7	4.1µM*	-15%	13%
O=C(N/N=C/c1cccc2ccccc12)c1ccncc1	-25	-6%	4%	-3%
CCCC[C@@H]1CCCO[C@@](C(=O)NCc2ccc(S(C)(=O)=O)cc2)(C(F)(F)F)C1	30	nt	nt	nt
Cc1c(CCO)c(=O)n2c([nH]c3ccccc32)c1C#N	-30	-4%	9%	-7%
Cc1nc2sc(C#N)c(N)c2c2c1CCCC2	-1	-10%	0%	-4%[9.22 µM]
Cc1cc(C)n2nc(SC(C)C(=O)Nc3ccccc3F)nc2n1 (centres undefined)	9	4%	0%	0%
Cc1cc(C(=O)CCl)c(C)n1-c1cccc(S(=O)(=O)N2CCOCC2)c1	2	?	-3%	16%
CCn1ccnc1CN(C)Cc1cn(-c2cccc(C)c2)nc1-c1cccc(F)c1	-7	5.8µM*	?	?
CC(C)c1ccc(-n2c(-c3ccccc3)c[n+]3c2CCc2ccccc2-3)cc1	0	?	?	0%
Cc1nc(-c2ccccc2)nc2[nH]c(-c3ccccc3)cc(=O)c12	-21	9%	7%	-2%
CCn1c2ccccc2c2nnc(SCC(=O)Nc3c(C)n(C)n(-c4ccccc4)c3=O)nc21	-11	20%	1%	-1%
Nc1c(C(=O)Nc2ccc(F)cc2)sc2nc(-c3ccco3)ccc12	0	?	-5%	?
O=C(O)c1cccc(N2C(=O)c3cccc4cccc(c34)C2=O)c1	18	?	-4%	-1%
O=C(Nc1cccc(Cl)c1)Nc1nnc(CSCCOc2ccc(Cl)cc2)s1	-8	5.2µM*	-8%	?
N#Cc1c(-c2ccc(F)cc2)cc(-c2ccccc2)nc1SCC(=O)NCC(=O)O	6	-4%	2%	16µM*
Cc1ccc(OCCC(=O)OCC(=O)N2CCN(S(=O)(=O)c3ccc(Cl)cc3)CC2)cc1	15	4%	-9%	18µM*
Cc1ccc(C)c(S(=O)(=O)N2CCN(C(=O)CCNS(=O)(=O)c3ccccc3)CC2)c1	3	9%	-1%	1%
CC(=O)NC(c1cc(F)c2cccnc2c1O)C1CC1 (centres undefined)	-20	?	?	?
COC(=O)c1c(NC(=O)CN2CCCc3ccccc32)sc(C)c1C	13	15µM*	11%	?
C=CCNCCCCOc1ccc(Br)cc1C	7	26µM*	-1%	?
